# Measured values from PubChem BioAssay AID504727 (Broad Institute, 2011).
# Calls of active or inactive are those of the source.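 Rule for the calls: active = fitted half-maximal concentration AC50 at or below ten times the highest valid tested dose, with signal falling as DNA is displaced (actives reach about 34 µM in these data); inconclusive = flat fit at moderate signal loss, or poor fit quality; inactive = the rest, including signal rising instead of falling.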
# Test: acridine orange-DNA binding displacement – biochemical, fluorescence polarization, cherry-picked samples, set 2, artefact control for KSHV LANA DNA-binding inhibitor project, dose response (AID 504727)
# Conditions: series mostly up to 35 µM
row,Compound,AC50
1,COc1ccc(C)cc1NC(=O)C(OC(=O)c1cnccn1)c1ccccc1 (centres undefined),inactive
2,O=S(=O)(O)c1cccc2cccc(Nc3ccccc3)c12,inactive
3,O=C(O)c1ccccc1NC(=O)c1cc(-c2ccccc2)nc2ccccc12,inactive
4,Cc1ccc(C(=O)c2coc3ccc(O)c(Cl)c23)cc1,inactive
5,O=C(N/N=C/c1ccc(N2CCOCC2)cc1)c1ccccn1,inactive
6,COCCN(C(=O)CN1CCCc2ccccc21)c1c(N)n(Cc2ccccc2)c(=O)[nH]c1=O,inactive
7,CCOc1ccc(C(C)NC(=O)c2ccccc2OCc2c(C)noc2C)cc1OCC (centres undefined),inactive
8,Nc1nc(C(F)(F)F)cc(=O)[nH]1,inactive
9,CCOC(=O)CCCn1c(C)nc(=O)c(-c2ccccc2)c1C,inactive
10,COC(=O)C1CCN(C(=O)COC(=O)Cc2c[nH]c3ccccc23)CC1,inactive
11,Cc1nc(Cl)c2c(n1)NC1=C(O2)C(=O)CCC1,11.1 µM (active)
12,O=C(CCCN1C(=O)/C(=C\c2ccco2)SC1=S)Nc1ccc(O)cc1C(=O)O,inactive
13,CC(C)N(Cc1ccccc1)C(=O)Cn1c(=O)cnc2ccccc21,inactive
14,O=C(COC(=O)c1ccc([N+](=O)[O-])o1)NCCCc1ccccc1,inactive
15,O=C(Nc1ccccc1F)C(=Cc1sc(N2CCOCC2)nc1-c1ccccc1)C(=O)Nc1ccccc1F,25.1 µM (active)
16,C=C1c2cccc(O)c2C(O)=C2C(=O)[C@]3(O)C(O)=C(C(N)=O)C(=O)[C@@H](N(C)C)[C@@H]3[C@@H](O)[C@H]12,inactive
17,Cc1ccc(C(=O)O)cc1N1C(=O)c2cccc3c([N+](=O)[O-])ccc(c23)C1=O,inactive
18,O=S(=O)(O)c1cc(O)c2ccc(Nc3ccccc3)cc2c1,inactive
19,Nc1c(-c2ccccn2)cnn1-c1nc(-c2ccc(F)cc2)cs1,inactive
20,CC(Sc1nc(-c2ccco2)nc2c1c(=O)n(C)c(=O)n2C)C(=O)O (centres undefined),inactive

row,Compound,AC50
1,Cc1ccc(CSc2ncnc3onc(C)c23)cc1,inactive
2,O=C(O)CCCN1C(=O)/C(=C/C=C/c2ccco2)SC1=S,inactive
3,N=C1/C(=C\c2ccc(Br)o2)C(=O)N=C2SC(CC(=O)N3CCOCC3)=NN12,inactive
4,Nc1ccc(-c2nc3ccc(C(=O)O)cc3s2)cc1,inactive
5,C=CCNC(=S)N1CCN(S(=O)(=O)c2ccc(C)cc2)CC1,inactive
6,CSc1ncccc1C(=O)OCCCC(=O)c1ccc(F)cc1,inactive
7,COc1cccc2c1C(=O)c1c(O)c3c(c(O)c1C2=O)C[C@@](O)(C(C)=O)C[C@@H]3O[C@H]1C[C@H](N)[C@H](O)[C@H](C)O1,1.89 µM (active)
8,O=[N+]([O-])c1cc(-n2cnnn2)ccc1N1CCC(Cc2ccccc2)CC1,inactive
9,Cn1c(Cl)c(C(=O)Nc2ccc(Cl)cc2)c2ccccc21,inactive
10,COC(=O)c1ccccc1NC(=O)CCS(=O)(=O)c1ccc(Br)cc1,inactive
11,O=c1[nH]nc(CSCc2ccccc2Cl)[nH]1,inactive
12,COC(=O)c1cccc(COC(=O)c2ccccc2NC(=O)c2ccco2)c1,inactive
13,CC1CCCN(C(=O)C(=O)c2cn(CC(=O)N3CCCCCC3)c3ccccc23)C1 (centres undefined),inactive
14,COc1cccc(/C=N/NC(=O)C(=O)NCc2cccnc2)c1O,inactive
15,CCCN(CCC)S(=O)(=O)c1ccc(C(=O)OCCN2C(=O)c3cccc4c(N5CCOCC5)ccc(c34)C2=O)cc1,6.89 µM (active)
16,NC(=S)N/N=C/c1cn(CCC(=O)O)nc1-c1cccc(Br)c1,inactive
17,O=[N+]([O-])c1cccc(CSc2nc3ccccc3[nH]2)c1,inactive
18,Cc1cc(C(F)(F)F)c2c(N)c(C(=O)Nc3cc(C)on3)sc2n1,inactive
19,CC(=O)Nc1ccc(S(=O)(=O)Nc2nc3ccccc3nc2Nc2ccc(C(=O)O)c(O)c2)cc1,inactive
